Assay results from PubChem BioAssay AID493247 (Broad Institute, 2011).
Entries with a potency or affinity are not part of this list. Results filed as inconclusive are left out. Unmarked numbers belong to inactive results.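 How the source made its calls: active means falling luminescence with a fitted half-effect concentration at most ten times the top dose in every repeat; inconclusive means repeats disagree, poor fit, or flat moderate signal drop; inactive means the rest.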

Experiment: cytotoxicity in NIH/3T3 mouse fibroblasts, dose response, cytotoxicity control, cell-based, mouse embryonic fibroblasts, dry powder, set 2 (AID 493247)
Settings: NIH/3T3 cytotoxicity, CellTiter-Glo ATP luminescence, 90 h; series mostly up to 19.5 µM; activity change, negative = cytotoxic: at the top concentration

SMILES | activity change, negative = cytotoxic [%]
COc1cc(CN2CCC(C(=O)NC(C)c3ccc(OC)c(OC)c3)CC2)cc(OC)c1 (stereo unspecified) | -5.63
CCNC(=O)C1(C)CCN(C(=O)c2ccc(OC)c(OC)c2)C1 (stereo unspecified) | 8.84
COc1cc2c(cc1OC)C(C)N(CCC(N)=O)CC2 (stereo unspecified) | 2.04
CCCNC(=O)C1(C)CCN(C(=O)Cc2ccc(OC)c(OC)c2)C1 (stereo unspecified) | 3.33
COc1ccc(CN2CCCC(C(=O)N3CCCC3)C2)c(OC)c1OC (stereo unspecified) | 3.82
COc1ccc(CCNC(=O)C2CCCCC2)cc1OC | 12.5
COCCNC(=O)C1(C)CCCN(C(=O)c2cc(OC)c(OC)c(OC)c2)C1 (stereo unspecified) | -5.22
CCNC(=O)C1(C)CCCN(C(=O)Cc2ccc(OC)c(OC)c2)C1 (stereo unspecified) | -10.4
COc1ccc(CCN(C)C(=O)C2CCCN(Cc3ccccc3C)C2)cc1OC (stereo unspecified) | 3.81
COc1ccc(CCN2CC(C(=O)NCc3ccc(F)cc3)CC2=O)cc1OC (stereo unspecified) | 11.9
CCNC(=O)C1(C)CCCN(Cc2cccc(Oc3ccccc3)c2)C1 (stereo unspecified) | -2.58
CCCNC(=O)C1(C)CCCN(C(=O)c2ccc(OC(F)F)cc2)C1 (stereo unspecified) | -13.5
CCNC(=O)C1CCCN(C(=O)c2cc(OC)c(OC)c(OC)c2)CC1 (stereo unspecified) | 3.32
O=C(CNC(=O)c1ccco1)N/N=C/c1ccc([N+](=O)[O-])o1 | 2.12
CN(Cc1ccccc1)C(=O)C1CCCN(Cc2ccccc2)C1 (stereo unspecified) | -26.8
CCCNC(=O)C1(C)CCCN(C(=O)Cc2ccc(OC)c(OC)c2)C1 (stereo unspecified) | 3.6
